miR122 inh: activators of miR-122 sensor in Huh7 cells. Huh7 psiCHECK-miR122 Renilla luciferase sensor, 48 h. activation, % at 12.5 µM. 0.14% of 340,000 active;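 active = mean activation of 30% or more, with every replicate also reaching 30%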;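 note: higher luciferase signal means stronger suppression of miR-122 activity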
Numbers stand for hits. Shown is part of a subset that was picked to be rich in hits.

CC(C)C#Cc1cnc2c(c1)C(=O)N([C@@H](C)CO)C[C@H](C)[C@H](CN(C)C(=O)c1ccccc1)O2 was read as miR122 inh inactive.
Screening C[C@@H]1CN([C@@H](C)CO)S(=O)(=O)c2ccc(C#CCC3CCCC3)cc2O[C@H]1CN(C)C(=O)c1ccccn1 returned miR122 inh inactive.
`C[C@@H]1CN([C@@H](C)CO)C(=O)c2cc(-c3cccc(F)c3)cnc2O[C@@H]1CN(C)S(C)(=O)=O` gave miR122 inh inactive.
Screening COc1cccc(C#Cc2ccc3c(c2)O[C@@H](CN(C)C(=O)CN2CCOCC2)[C@@H](C)CN([C@H](C)CO)S3(=O)=O)c1 returned miR122 inh inactive.
`CO[C@@H]1CN(C)C(=O)c2cc(NS(=O)(=O)c3ccccc3)ccc2OC[C@@H](C)N(C)C[C@H]1C` gave miR122 inh inactive.
`COc1ccccc1N(CC(=O)N1CCCCC1C)S(=O)(=O)c1ccc(Cl)cc1` (stereo unspecified) gave miR122 inh inactive.
COc1ccc(C#Cc2ccc3c(c2)O[C@@H](CN(C)C(=O)CN2CCOCC2)[C@@H](C)CN([C@H](C)CO)S3(=O)=O)cc1 was read as miR122 inh 36.
For COc1ccc(S(=O)(=O)Nc2cc3c4c(oc3c3ccccc23)CCCC4=O)cc1 the results were miR122 inh inactive.
Screening COCC(=O)N(C)C[C@@H]1Oc2ncc(/C=C/c3ccccc3)cc2C(=O)N([C@H](C)CO)C[C@@H]1C returned miR122 inh inactive.
Screening CN1C(=O)c2cc(NC(=O)c3cccc(F)c3)ccc2OC[C@H]2O[C@@H](CC(=O)O)CC[C@H]21 returned miR122 inh 53.3.
Screening C[C@H](CO)N1C[C@H](C)[C@H](CN(C)C(=O)c2cccnc2)Oc2cc(/C=C/c3ccccc3)ccc2S1(=O)=O returned miR122 inh inactive.
CC(C)C#Cc1ccc2c(c1)O[C@H](CN(C)C(=O)c1ccncc1)[C@H](C)CN([C@H](C)CO)S2(=O)=O was read as miR122 inh 53.
C[C@@H]1CN([C@@H](C)CO)S(=O)(=O)c2ccc(-c3ccc(C(=O)N(C)C)cc3)cc2O[C@@H]1CN(C)C(=O)C1CCOCC1 was read as miR122 inh inactive.
For Cc1cccc(S(=O)(=O)C(C#N)c2nc3ccccc3nc2N2CCCC2)c1 (stereo unspecified) the results were miR122 inh inactive.
Cc1ccc(S(=O)(=O)N(C)C[C@@H]2Oc3cc(-c4cccc(F)c4)ccc3S(=O)(=O)N([C@H](C)CO)C[C@H]2C)cc1 was read as miR122 inh inactive.
CCCC#Cc1ccc2c(c1)O[C@H](CN(C)C(=O)CC)[C@H](C)CN([C@H](C)CO)S2(=O)=O was read as miR122 inh inactive.
Screening COc1ccccc1S(=O)(=O)N(C)C[C@@H]1Oc2cc(/C=C/c3ccccc3)ccc2S(=O)(=O)N([C@H](C)CO)C[C@@H]1C returned miR122 inh inactive.
CNC[C@@H]1Oc2ncc(-c3ccc(C#N)cc3)cc2C(=O)N([C@H](C)CO)C[C@@H]1C was read as miR122 inh inactive.
Screening C/C=C/c1ccc2c(c1)O[C@H](CN(C)C(=O)c1cccnc1)[C@H](C)CN([C@@H](C)CO)S2(=O)=O returned miR122 inh inactive.
Screening C[C@H](CO)N1C[C@H](C)[C@@H](CN(C)CC2CCOCC2)Oc2cc(C#C[C@@H](C)O)ccc2S1(=O)=O returned miR122 inh inactive.
For C[C@H](CO)N1C[C@H](C)[C@H](CN(C)C(=O)CC2CC2)Oc2cc(C#CCC3CCCC3)ccc2S1(=O)=O the results were miR122 inh inactive.
`COc1ccccc1C#Cc1ccc2c(c1)O[C@H](CN(C)Cc1cncnc1)[C@H](C)CN([C@@H](C)CO)S2(=O)=O` gave miR122 inh inactive.
`CC(=O)N1[C@@H](CO)[C@H](c2ccccc2)[C@@H]1CNC(=O)CN1CCOCC1` gave miR122 inh inactive.
`COCC(=O)Nc1ccc2c(c1)C(=O)N(C)[C@@H]1CC[C@@H](CC(=O)NC3Cc4ccccc4C3)O[C@@H]1CO2` gave miR122 inh 37.
CO[C@@H]1CN(C)C(=O)c2cc(NC(=O)c3nc4ccccc4s3)ccc2OC[C@@H](C)N(Cc2ccncc2)C[C@@H]1C was read as miR122 inh inactive.
Screening Cn1cnc(S(=O)(=O)N2C[C@@H](O)COC[C@H]3O[C@@H](CC(=O)NC4CCCC4)CC[C@@H]32)c1 returned miR122 inh inactive.
For C[C@H](CO)N1C[C@H](C)[C@@H](CN(C)CC2CCCCC2)Oc2c(NC(=O)c3ccncc3)cccc2C1=O the results were miR122 inh inactive.
`C[C@H]1CN([C@@H](C)CO)S(=O)(=O)c2ccc(C#CC3CCCC3)cc2O[C@H]1CN(C)CC1CC1` gave miR122 inh inactive.
`CC(C)CC#Cc1cnc2c(c1)C(=O)N([C@@H](C)CO)C[C@@H](C)[C@@H](CN(C)C(=O)Cc1ccccc1)O2` gave miR122 inh inactive.
Screening C[C@H](CO)N1C[C@H](C)[C@H](CN(C)Cc2ccc(F)cc2)Oc2ncc(-c3ccccc3)cc2C1=O returned miR122 inh inactive.
